Measurements: PubChem BioAssay AID588819 (The Scripps Research Institute Molecular Screening Center, 2011)
Out of some 360,000 compounds screened, about 320 (0.089%) were called active. What follows is part of a selection rich in actives, with near analogues and random picks from the rest. A number with no mark means an inactive call. Cut-off read from the data, not from the text of the source: active = activation above about 19% (passing the limit was not always enough); inactive = the rest.

Each compound was assayed against Muscarinic acetylcholine receptor M1 (Homo sapiens) (UniProt P11229) (assay: CHRM1 PAMs potentiating acetylcholine calcium signal – CHO-K1 cells, Fluo-8 calcium fluorescence, 1536-well, primary screen (AID 588819)). Settings: CHO-K1 hM1, Fluo-8 calcium fluorescence, ACh EC20; at 3 µM; hits give high values; 0% = ACh EC20, 100% = maximal ACh.
Chain of Muscarinic acetylcholine receptor M1 (Homo sapiens) (P11229 whole entry, looked up): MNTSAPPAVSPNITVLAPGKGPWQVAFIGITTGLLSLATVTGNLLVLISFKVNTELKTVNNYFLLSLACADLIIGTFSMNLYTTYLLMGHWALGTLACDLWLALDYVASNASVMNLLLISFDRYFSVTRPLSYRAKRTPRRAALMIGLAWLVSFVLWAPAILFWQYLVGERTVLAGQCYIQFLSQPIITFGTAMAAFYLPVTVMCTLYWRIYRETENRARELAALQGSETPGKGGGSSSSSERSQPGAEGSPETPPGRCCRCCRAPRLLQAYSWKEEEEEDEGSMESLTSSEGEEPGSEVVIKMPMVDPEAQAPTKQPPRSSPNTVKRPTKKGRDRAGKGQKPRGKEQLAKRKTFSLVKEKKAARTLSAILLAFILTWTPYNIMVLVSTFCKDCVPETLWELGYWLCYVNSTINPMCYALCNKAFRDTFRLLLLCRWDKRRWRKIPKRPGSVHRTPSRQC
In the case of `Cc1nc(-c2ccc(F)cc2)c(CC(=O)Nc2cc(S(=O)(=O)N3CCCCC3)ccc2C)s1`, the activation is reported as 14.8%. `CCN(C(=O)COC(=O)/C=C/c1nc2ccccc2s1)C1CCS(=O)(=O)C1` (stereo unspecified) showed an activation of -0.52%. For `CN=C(Nc1cccc(S(=O)(=O)N2CCOCC2)c1)c1ccccc1`, the activation was -5.57%. `CC(C)CCNC(=O)C1CCCN(S(=O)(=O)c2ccc(F)cc2)C1` (stereo unspecified) showed an activation of 3.91%. For `CC1(c2nnc(-c3ccncc3)o2)CC(c2cccnc2)=NO1` (stereo unspecified), the activation was -4.79%. Compound `CN1CCC(=NNC(=O)c2ccc(N(Cc3ccc(Cl)cc3)S(C)(=O)=O)cc2)CC1` has an activation of 4.92%. Compound `O=c1[nH]c2ccc(S(=O)(=O)N3CCCC3)cc2[nH]1` has an activation of 2.57%. `Cc1ccc(S(=O)(=O)N2CCC(C(=O)N[C@@H](C)C(=O)NCc3ccccc3)CC2)cc1` showed an activation of 3.35%. In the case of `Oc1cccc(CCc2ccccn2)c1`, the activation is reported as 4.71%. With `CCCC1NC(=O)NC(C)=C1C(=O)OCC` (stereo unspecified) the activation was 3.33%. In the case of `Cc1cccc(NC(=O)C2CCCN2S(=O)(=O)c2ccc(F)cc2)c1C` (stereo unspecified), the activation is reported as 3.34%. With `COc1ccc(NS(=O)(=O)c2ccc(NC(=O)c3ccc(N(C)S(C)(=O)=O)cc3)cc2)cc1` the activation was 8.88%. `Cc1ccccc1S(=O)(=O)NC(=O)C1(C)CCN1C(=O)Cc1ccc(Cl)cc1Cl` (stereo unspecified) was tested, and the activation was 4.98%. `Cc1ccc(CSCC(=O)N(C)CC(=O)Nc2cccc(F)c2)cc1` showed an activation of 11.3%. In the case of `Cc1nc2ccc(NC(=O)c3cccc(S(=O)(=O)N4CCOCC4)c3)cc2s1`, the activation is reported as 3.59%. Work on `COc1ccccc1N(CCOc1ccccc1)S(=O)(=O)c1ccccc1` yielded an activation of 0.89%. Work on `O=C(CCNc1n[nH]c(=O)[nH]c1=O)N/N=C\c1ccc(Br)cc1` yielded an activation of 17.3%. With `COc1ccccc1NC(=O)C1CCCN1S(=O)(=O)c1ccc(Cl)cc1` (stereo unspecified) the activation was 28.2% (active). `CCOC(=O)c1sc(/N=C/C2=C(O)CC(C)(C)CC2=O)c(C(=O)OCC)c1C` showed an activation of 2.16%. `CCC1(CC)NC(=O)N(CC(=O)OCC(=O)NC(=O)c2ccccc2)C1=O` showed an activation of 5.54%. `Cn1c(SCC(=O)N2CCCCC2)nc2c(c1=O)SCC2` gave an activation of -5.48%. With `COc1ccc(CNC(=O)COC(=O)CCS(=O)(=O)c2ccc(C)cc2)cc1OC` the activation was 4.46%. Compound `C=CCn1c2ccccc2c2nnc(SCc3[nH]c(=O)[nH]c3C(=O)CCCCC(=O)OCC)nc21` has an activation of -3.32%. With `O=C(CCC(=O)N1CCN(S(=O)(=O)c2ccc(Cl)cc2)CC1)NCc1cccc(C(F)(F)F)c1` the activation was -4.55%. With `COc1cccc(Cn2cnc3c([N+](=O)[O-])c(C)c(C)cc32)c1` the activation was -0.11%. `CC(C)(C)NC(=O)CN(C(=O)c1ccc(Cl)nc1)c1cccc2ccccc12` was tested, and the activation was 2.85%. Compound `COc1ccc(C(=O)NCC2CCCN2S(=O)(=O)c2cccs2)cc1OC` (stereo unspecified) has an activation of 6.88%. With `CN(CC(=O)Nc1cccc(F)c1)C(=O)CC1CCCC1` the activation was 29.7% (active). For `CCOP(=O)(OCC)C(Nc1ccc([N+](=O)[O-])cc1)c1ccc(Cl)cc1` (stereo unspecified), the activation was -2.85%. Compound `CCCCNCCS(=O)(=O)NCc1ccccc1` has an activation of 4.18%. Compound `COC(=O)C1=C(C)N(C(C)c2ccccc2)C(=O)/C1=C\c1ccco1` (stereo unspecified) has an activation of 3.44%. `Cc1ccc(S(=O)(=O)NC(=O)N2CCCN(Cc3ccc(F)cc3)CC2)cc1` gave an activation of 5.25%. `CCOc1ccc(-c2cc(C(=O)N/N=C/c3ccc(O)cc3)c3ccccc3n2)cc1` showed an activation of 9.09%. In the case of `O=C(CCc1ccccc1)Nc1ccnn1C1CCN(Cc2ccc(OCCO)cc2)CC1`, the activation is reported as -2.48%. In the case of `CSCCC(NC(=O)c1ccco1)C(=O)Nc1cc(C)ccn1` (stereo unspecified), the activation is reported as 3.47%. For `CCOC(=O)C1(Cc2cccc(OC)c2)CCCN(S(=O)(=O)c2cccnc2)C1` (stereo unspecified), the activation was 6.27%. `Cc1n[nH]c(C)c1S(=O)(=O)N1CCCC(C(=O)Nc2ccc(Br)cc2)C1` (stereo unspecified) showed an activation of 3.06%. Work on `CCCc1cc(=O)n2[nH]c(C)c(-c3ccc(Cl)cc3)c2n1` yielded an activation of 12.2%. In the case of `O=C(O)Cc1csc(NC(=O)CSc2nnnn2-c2ccc(O)cc2)n1`, the activation is reported as 11.2%. For `CC1CC(=O)Nc2ccccc2N1C(=O)COc1ccc2cc(Br)ccc2c1` (stereo unspecified), the activation was 12.5%. Compound `COC(=O)CC(=O)N1CCN(c2ccc(Cl)c(Cl)c2)CC1` has an activation of -9.1%. `Cc1cc(C)cc(N(CC(=O)NC2CCCC2)C(=O)CCC(=O)Nc2nccs2)c1` gave an activation of 1.06%. `CC(Sc1nnc2c(n1)C1CCC2(C)C1(C)C)C(=O)Nc1ccccc1` (stereo unspecified) was tested, and the activation was 11.8%. With `O=C(c1ccco1)N1CCN(C(=O)C2CC(c3ccc(F)cc3)=NO2)CC1` (stereo unspecified) the activation was 25.8% (active). With `COc1ccccc1OCC(=O)OCn1c(SC)nnc(C)c1=O` the activation was 2.31%. In the case of `Cc1ccc(-c2noc(C3CCCN(C(=O)c4cccc(Cl)c4)C3)n2)o1` (stereo unspecified), the activation is reported as 28.6% (active). `CCn1c(CN2C(=O)CSc3ccccc32)n[nH]c1=S` was tested, and the activation was -0.34%. `CCN(CC)CCn1c(=S)[nH]c2ncccc2c1=O` gave an activation of 1.96%. `OC(c1nc2ccc(F)cc2[nH]1)C(O)c1nc2ccc(F)cc2[nH]1` (stereo unspecified) was tested, and the activation was 3.09%. `O=C1N[C@@H](Cc2ccccc2)C(=O)N2[C@H]1C[C@]1(Br)c3ccccc3N(S(=O)(=O)c3ccccc3)[C@H]21` was tested, and the activation was 7.1%. `COCCn1c(SCC(=O)N2CCCCCC2)nc2c(c1=O)SCC2` was tested, and the activation was 26.5% (active). `COc1ccc(C(=O)Nc2ccccc2C(=O)NCc2ccco2)cc1` was tested, and the activation was 30.1% (active). Work on `C=Cn1c(C(=O)O)ccc1-c1ccc(OC)cc1` yielded an activation of -16.6%. In the case of `O=C(CN1C(=O)C2C3C=CC(C3)C2C1=O)NCC1COc2ccccc2O1` (stereo unspecified), the activation is reported as 19.5% (active). In the case of `Cc1ccc(-n2c(CNc3ccc(F)cc3)nnc2SCC(=O)N2CCOCC2)cc1`, the activation is reported as 7.13%. In the case of `CCOc1cc(C(=O)Nc2ccc(S(=O)(=O)Nc3cnc4ccccc4n3)cc2)cc(OCC)c1OCC`, the activation is reported as 7.77%. `Cc1ccc(NC(=O)Cn2cccc2C2=NC(c3ccccc3)CO2)c(C)c1` (stereo unspecified) showed an activation of 6.3%. In the case of `C/C(=N/NC(=O)c1ccn(C)n1)c1ccncc1`, the activation is reported as 33.2% (active). Work on `Cc1ccc(NS(=O)(=O)c2c(C)[nH]c(=O)[nH]c2=O)cc1C` yielded an activation of 6.73%. `Cc1ccc(S(=O)(=O)N(CCc2ccccc2)c2ccc3c(c2)C2CC3CCN2C(=O)OCc2ccccc2)cc1` (stereo unspecified) was tested, and the activation was 10.4%. For `Nc1nnnn1/N=C/c1cccs1`, the activation was 1.93%. `COc1ccccc1C(=O)NCC(=O)OCC(=O)Nc1nnc(-c2ccccc2)o1` gave an activation of 7.11%. `CN=C1SC(C(=O)O)CC(=O)N1C` (stereo unspecified) gave an activation of 7.37%. With `CC(=O)C1=C(C)NC(=O)NC1c1cc(Br)ccc1OCC#N` (stereo unspecified) the activation was 13.1%. `Cc1cc(C)c(S(=O)(=O)c2ccc(F)cc2C)c(=O)[nH]1` showed an activation of 2.45%. `O=C(Cn1nc(Cc2cccnc2)c2ccccc2c1=O)NCC1COc2ccccc2O1` (stereo unspecified) gave an activation of 9.27%. In the case of `CCOC(=O)N1CCN(c2c(NCCCN3CCCC(C)C3)c(=O)c2=O)CC1` (stereo unspecified), the activation is reported as 5.95%. For `O=C(O)c1cccc(S(=O)(=O)Nc2ccc(O)cc2Sc2nc3ccccc3s2)c1`, the activation was 31.9% (active). With `O=C(NCc1cccnc1)C12CC3CC(CC(C3)C1)C2` the activation was 22.9%. `COc1cc2c(cc1OC)C(C(=O)NCc1ccco1)C1c3ccccc3CCN1C2=O` (stereo unspecified) was tested, and the activation was 3.09%. Work on `O=C(NCc1ccccc1Cl)C1CCN(S(=O)(=O)N2CCOCC2)CC1` yielded an activation of -0.4%. For `CN(C)/C=C/c1c(C#N)c(=O)ncn1Cc1ccccc1`, the activation was -0.11%. With `CCCC(=O)N1CCC1(C)C(=O)NCc1ccc(SC)cc1` (stereo unspecified) the activation was 3.92%. Work on `CC(Oc1ccccc1F)C(=O)NN` (stereo unspecified) yielded an activation of 1.45%. Compound `O=S(=O)(Nc1ccccc1)c1ccc(NS(=O)(=O)c2cccs2)cc1` has an activation of 11.7%. `Cc1cccc(N2CC(C)Cn3c2nc2c3c(=O)n(CC(=O)OCc3ccccc3)c(=O)n2C)c1` (stereo unspecified) was tested, and the activation was 6.13%. With `CCOC(=O)c1cc2occc2n1CC(=O)N1CCN(C(=O)c2ccco2)CC1` the activation was 0.31%. `O=C(Cn1nc(C(=O)O)c2ccccc2c1=O)Nc1ccc(F)cc1` showed an activation of 1.79%. Work on `COCCn1c(SCC(=O)Nc2ccc3c(c2)CCC3)nc2ccccc2c1=O` yielded an activation of 5.21%. `O=C(Cc1ccc(NC(=O)C2CCCN(C(=O)C3CCCCC3)C2)cc1)Nc1cccc(C(=O)N2CCCCC2)c1` (stereo unspecified) was tested, and the activation was 3.87%. `COc1ccc(S(=O)(=O)N2CCN(C(=S)NCC3CCCO3)CC2)cc1OC` (stereo unspecified) gave an activation of 2.58%. Compound `O=[N+]([O-])c1c(NCCO)cc(Sc2nc3ccccc3s2)c2nonc12` has an activation of 1.97%. In the case of `COc1ccc(NC(=O)CN(C)C(=O)CC2CCCCC2)cc1`, the activation is reported as 15.3%. `CC(=O)Nc1ccc(NC(=O)C(C)OC(=O)C2CC(=O)N(CCc3ccccc3)C2)cc1` (stereo unspecified) showed an activation of 4.72%. For `CN1/C(=C\C=C2\N=C(c3ccc(F)cc3)OC2=O)C(C)(C)c2ccccc21`, the activation was -5.26%. In the case of `CC(C)c1nc2ccc(C(=O)O)cc2[nH]1`, the activation is reported as 31.2% (active). Work on `O=C(c1ccco1)N1CCN(C(=O)C2CC(c3ccc(Cl)c(Cl)c3)=NO2)CC1` (stereo unspecified) yielded an activation of 1.62%. For `O=C(O)c1ccc(NN=CC2=C(N3CCOCC3)/C(=C/c3ccccc3)CC2)cc1`, the activation was 1.33%. Work on `COCC(=O)Nc1cc(C(=O)OC)cc(C(=O)OC)c1` yielded an activation of 7.56%. For `Cc1cc(=O)oc(C)c1C(=O)Nc1cnc2ccccc2c1`, the activation was 1%. `CCCCN(CC(=O)NC(C)(C)C)C(=O)C(=O)Nc1ccc2c(c1)OCCO2` showed an activation of 7.88%.
